Source: the supplement of paper PMC11732987, “Enantioselective OTUD7B fragment discovery through chemoproteomics screening and high-throughput optimisation” (Communications Chemistry, 2025)

Legend:
Test in all cases: log2 ratio of Biotin-Ahx-Ub-VS probe labelling (fragment/DMSO); higher = less target engagement (more negative = stronger competition), active = hit call of the paper (q ≤ 0.05, log2 ratio ≤ -1)
Details in all cases: compound concentration: 200 uM; treatment time: 3 h
[1] = target: T1, OTUD6B (UniProt Q8N6M0)
T1 sequence (whole entry): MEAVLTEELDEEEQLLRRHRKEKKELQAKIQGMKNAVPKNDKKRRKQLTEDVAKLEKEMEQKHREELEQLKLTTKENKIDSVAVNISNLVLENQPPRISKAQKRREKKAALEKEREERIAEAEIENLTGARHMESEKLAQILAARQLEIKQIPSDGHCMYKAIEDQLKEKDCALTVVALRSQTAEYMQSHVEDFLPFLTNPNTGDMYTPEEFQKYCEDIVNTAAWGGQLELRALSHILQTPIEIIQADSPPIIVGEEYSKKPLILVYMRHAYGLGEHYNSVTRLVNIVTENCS
Outline: (§1)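 In triplicate, 495 µg of HEK293T lysate per sample was incubated with fragment at 200 µM or vehicle for 3 h. Biotin-Ahx-Ub-VS was then added to 0.5 µM final for 1 h, and labelled DUBs were captured with NeutrAvidin, digested with LysC and trypsin, and measured by diaPASEF LC-MS/MS. Data are average log2 fragment/vehicle ratios by unpaired t-test from global-median-normalised Spectronaut label-free quantities, restricted to proteins with ≥2 unique peptides.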

[2] = target: T2, OTUD7B (UniProt Q6GQQ9)
T2 sequence (whole entry): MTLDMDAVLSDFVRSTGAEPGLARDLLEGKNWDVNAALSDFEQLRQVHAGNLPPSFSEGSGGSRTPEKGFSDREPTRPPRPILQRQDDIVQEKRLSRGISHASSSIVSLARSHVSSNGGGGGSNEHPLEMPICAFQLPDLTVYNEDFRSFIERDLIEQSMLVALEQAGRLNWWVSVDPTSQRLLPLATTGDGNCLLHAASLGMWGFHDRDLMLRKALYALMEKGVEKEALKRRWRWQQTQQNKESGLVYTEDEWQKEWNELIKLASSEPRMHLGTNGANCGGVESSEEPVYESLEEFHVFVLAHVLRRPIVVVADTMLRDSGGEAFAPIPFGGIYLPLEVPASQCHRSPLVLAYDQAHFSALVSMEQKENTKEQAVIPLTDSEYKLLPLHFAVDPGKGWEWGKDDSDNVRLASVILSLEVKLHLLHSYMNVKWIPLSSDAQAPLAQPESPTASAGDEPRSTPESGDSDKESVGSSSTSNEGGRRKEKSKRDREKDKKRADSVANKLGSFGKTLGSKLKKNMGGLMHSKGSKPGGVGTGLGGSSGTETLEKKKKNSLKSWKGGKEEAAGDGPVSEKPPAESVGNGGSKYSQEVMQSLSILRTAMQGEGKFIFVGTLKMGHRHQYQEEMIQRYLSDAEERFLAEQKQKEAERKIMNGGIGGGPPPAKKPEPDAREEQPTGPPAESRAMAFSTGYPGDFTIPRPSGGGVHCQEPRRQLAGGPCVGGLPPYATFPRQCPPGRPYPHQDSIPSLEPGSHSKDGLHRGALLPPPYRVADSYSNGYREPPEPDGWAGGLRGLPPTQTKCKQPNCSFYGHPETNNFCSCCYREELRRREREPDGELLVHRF
Outline: as §1

[3] = target: PRPF8 (UniProt Q6P2Q9)
Outline: as §1

[4] = target: T3, PSMD7 (UniProt P51665)
T3 sequence (whole entry): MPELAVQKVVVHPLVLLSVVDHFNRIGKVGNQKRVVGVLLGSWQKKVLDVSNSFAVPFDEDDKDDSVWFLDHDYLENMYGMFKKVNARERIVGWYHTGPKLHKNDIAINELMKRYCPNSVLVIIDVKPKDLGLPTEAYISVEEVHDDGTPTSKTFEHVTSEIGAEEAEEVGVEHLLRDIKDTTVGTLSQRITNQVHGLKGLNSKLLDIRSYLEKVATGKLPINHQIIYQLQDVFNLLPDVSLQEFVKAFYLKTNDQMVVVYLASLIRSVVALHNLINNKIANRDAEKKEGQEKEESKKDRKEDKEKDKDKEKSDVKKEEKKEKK
Outline: as §1

[5] = target: UCHL1 (UniProt P09936)
UCHL1, sequence (P09936 whole entry, looked up): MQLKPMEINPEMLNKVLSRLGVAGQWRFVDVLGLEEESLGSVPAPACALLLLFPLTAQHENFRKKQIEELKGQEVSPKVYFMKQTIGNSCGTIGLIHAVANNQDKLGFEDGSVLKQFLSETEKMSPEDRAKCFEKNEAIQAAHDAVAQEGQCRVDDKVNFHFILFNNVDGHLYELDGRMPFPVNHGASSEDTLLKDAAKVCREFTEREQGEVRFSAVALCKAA
Outline: as §1

[6] = target: T4, UCHL3 (UniProt P15374)
T4 sequence (whole entry): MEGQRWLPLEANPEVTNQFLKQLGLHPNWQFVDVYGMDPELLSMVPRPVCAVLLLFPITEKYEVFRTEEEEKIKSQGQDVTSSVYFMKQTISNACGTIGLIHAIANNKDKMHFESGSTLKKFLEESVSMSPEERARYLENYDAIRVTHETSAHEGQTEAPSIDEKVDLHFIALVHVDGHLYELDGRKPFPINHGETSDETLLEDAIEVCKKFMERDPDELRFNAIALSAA
Outline: as §1

[7] = target: T5, UCHL5 (UniProt Q9Y5K5)
T5 sequence (whole entry): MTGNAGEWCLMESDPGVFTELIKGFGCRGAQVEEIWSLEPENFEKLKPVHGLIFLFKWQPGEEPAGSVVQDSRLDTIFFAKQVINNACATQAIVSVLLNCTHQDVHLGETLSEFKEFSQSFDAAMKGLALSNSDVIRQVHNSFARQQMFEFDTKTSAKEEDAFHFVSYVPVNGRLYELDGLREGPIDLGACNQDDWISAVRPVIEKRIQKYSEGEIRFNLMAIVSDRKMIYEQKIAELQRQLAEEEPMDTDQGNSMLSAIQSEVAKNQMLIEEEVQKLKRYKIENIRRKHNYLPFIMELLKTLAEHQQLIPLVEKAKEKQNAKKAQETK
Outline: as §1

[8] = target: USP10 (UniProt Q14694)
USP10, sequence (Q14694 whole entry): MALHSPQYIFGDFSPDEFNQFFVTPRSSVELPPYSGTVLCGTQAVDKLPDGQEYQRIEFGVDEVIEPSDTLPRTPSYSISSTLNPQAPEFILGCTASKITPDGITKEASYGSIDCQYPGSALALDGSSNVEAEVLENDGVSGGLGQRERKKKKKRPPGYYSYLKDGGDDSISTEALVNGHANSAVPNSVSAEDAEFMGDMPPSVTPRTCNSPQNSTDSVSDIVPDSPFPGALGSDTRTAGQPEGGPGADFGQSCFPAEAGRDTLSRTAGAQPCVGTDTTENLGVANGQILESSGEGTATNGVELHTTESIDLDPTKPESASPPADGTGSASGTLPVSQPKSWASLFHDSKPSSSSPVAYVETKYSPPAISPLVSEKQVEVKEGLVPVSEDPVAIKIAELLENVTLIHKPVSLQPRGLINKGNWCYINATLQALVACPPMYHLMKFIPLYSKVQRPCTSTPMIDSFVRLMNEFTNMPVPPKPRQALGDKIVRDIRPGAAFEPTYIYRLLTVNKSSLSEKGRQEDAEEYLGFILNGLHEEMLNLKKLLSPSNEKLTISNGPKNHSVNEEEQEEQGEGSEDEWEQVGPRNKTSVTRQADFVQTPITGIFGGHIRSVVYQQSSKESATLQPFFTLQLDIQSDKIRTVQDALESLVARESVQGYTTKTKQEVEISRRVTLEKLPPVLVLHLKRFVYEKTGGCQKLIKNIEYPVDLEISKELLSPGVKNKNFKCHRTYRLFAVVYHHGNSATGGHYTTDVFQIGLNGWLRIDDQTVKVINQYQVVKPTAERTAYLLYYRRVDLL
Outline: as §1

[9] = target: T6, USP15 (UniProt Q9Y4E8)
T6 sequence (whole entry): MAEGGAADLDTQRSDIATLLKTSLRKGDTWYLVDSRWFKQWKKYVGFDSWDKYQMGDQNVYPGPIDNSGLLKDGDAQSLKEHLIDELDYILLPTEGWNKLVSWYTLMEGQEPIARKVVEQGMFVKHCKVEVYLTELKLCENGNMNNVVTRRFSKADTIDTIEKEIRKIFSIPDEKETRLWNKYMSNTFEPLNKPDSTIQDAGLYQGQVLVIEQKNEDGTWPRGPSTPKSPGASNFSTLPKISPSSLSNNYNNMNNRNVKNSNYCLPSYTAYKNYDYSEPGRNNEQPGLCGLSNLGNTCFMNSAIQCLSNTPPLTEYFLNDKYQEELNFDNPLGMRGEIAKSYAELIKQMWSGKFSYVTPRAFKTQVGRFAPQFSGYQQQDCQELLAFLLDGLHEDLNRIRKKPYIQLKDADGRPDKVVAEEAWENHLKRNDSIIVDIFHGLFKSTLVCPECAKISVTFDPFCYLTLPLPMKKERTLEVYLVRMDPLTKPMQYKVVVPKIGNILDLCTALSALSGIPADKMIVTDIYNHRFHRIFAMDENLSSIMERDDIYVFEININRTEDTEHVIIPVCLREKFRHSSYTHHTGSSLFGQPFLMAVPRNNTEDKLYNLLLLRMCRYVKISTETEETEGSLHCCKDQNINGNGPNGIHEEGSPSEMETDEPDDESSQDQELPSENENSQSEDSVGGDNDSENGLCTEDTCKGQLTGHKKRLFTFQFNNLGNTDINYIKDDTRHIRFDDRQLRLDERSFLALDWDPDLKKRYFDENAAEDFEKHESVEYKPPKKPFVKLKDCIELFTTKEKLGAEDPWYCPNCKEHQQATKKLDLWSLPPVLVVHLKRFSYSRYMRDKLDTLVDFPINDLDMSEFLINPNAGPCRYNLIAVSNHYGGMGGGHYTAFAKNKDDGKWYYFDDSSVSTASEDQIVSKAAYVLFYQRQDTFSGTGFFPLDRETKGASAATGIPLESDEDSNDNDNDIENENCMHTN
Outline: as §1

[10] = target: USP16 (UniProt Q9Y5T5)
USP16, sequence (Q9Y5T5 whole entry, looked up): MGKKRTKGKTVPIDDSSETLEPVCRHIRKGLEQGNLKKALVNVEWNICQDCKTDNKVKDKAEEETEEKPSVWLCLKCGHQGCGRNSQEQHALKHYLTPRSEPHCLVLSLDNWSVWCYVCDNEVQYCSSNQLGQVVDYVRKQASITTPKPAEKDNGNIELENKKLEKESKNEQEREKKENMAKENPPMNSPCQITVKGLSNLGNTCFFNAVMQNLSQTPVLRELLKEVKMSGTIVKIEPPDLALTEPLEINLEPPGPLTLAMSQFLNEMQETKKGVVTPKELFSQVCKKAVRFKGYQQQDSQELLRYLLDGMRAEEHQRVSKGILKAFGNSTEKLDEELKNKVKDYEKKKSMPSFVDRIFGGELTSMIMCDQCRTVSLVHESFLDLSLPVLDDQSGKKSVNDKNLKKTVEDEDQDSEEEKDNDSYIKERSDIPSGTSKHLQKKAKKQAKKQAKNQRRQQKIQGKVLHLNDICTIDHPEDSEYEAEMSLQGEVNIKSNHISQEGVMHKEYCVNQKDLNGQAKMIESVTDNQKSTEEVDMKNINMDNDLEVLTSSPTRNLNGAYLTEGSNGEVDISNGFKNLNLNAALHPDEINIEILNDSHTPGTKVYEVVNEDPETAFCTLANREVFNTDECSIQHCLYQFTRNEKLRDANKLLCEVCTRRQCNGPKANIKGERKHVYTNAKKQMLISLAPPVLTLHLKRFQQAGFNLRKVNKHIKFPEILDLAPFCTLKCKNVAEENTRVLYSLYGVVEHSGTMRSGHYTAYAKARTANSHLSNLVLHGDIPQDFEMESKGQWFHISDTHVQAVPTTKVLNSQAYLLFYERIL
Outline: as §1

Measured: log2 ratio of Biotin-Ahx-Ub-VS probe labelling

O=C(CCl)N1CCC(c2ccn[nH]2)C1 (stereo not given)
inactive: [1] -0.234 | [2] -0.648 | [3] -0.154 | [4] -0.294 | [5] -0.579 | [6] -0.0683 | [7] -0.213 | [8] -0.079 | [9] -0.555 | [10] -0.161
